# Test results published in PubChem BioAssay (NCI).
# The panel holds about 83,000 compounds, 20% with a hit somewhere; the sample as a whole holds those more often.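 Single-dose data. Exposure time 48 hours. Values below 10 considered active.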 A number with no mark means an inactive call. Calls of active or inactive are those of the source.
# Assays:
# Assay in all cases: NCI-60 one-dose screen, 48 h (100 = growth as untreated, 0 = no growth, -100 = all killed)
# Settings in all cases: 10 µM unless noted
# NCI-H23 lung = tested on: NCI-H23 lung
# NCI-H226 lung = tested on: NCI-H226 lung
# NCI-H322M lung = tested on: NCI-H322M lung
# HOP-62 NSCLC = tested on: HOP-62 NSCLC
# NCI-H460 lung = tested on: NCI-H460 lung
# NCI-H522 lung = tested on: NCI-H522 lung
# 786-0 renal = tested on: 786-0 renal
# COLO 205 colon = tested on: COLO 205 colon
# DU-145 prostate = tested on: DU-145 prostate
# MALME-3M melanoma = tested on: MALME-3M melanoma
# MDA-MB-231 breast = tested on: MDA-MB-231 breast
# RXF 393 renal = tested on: RXF 393 renal
# SF-268 CNS = tested on: SF-268 CNS
# SF-295 CNS = tested on: SF-295 CNS
# SF-539 CNS = tested on: SF-539 CNS
# UACC-257 melanoma = tested on: UACC-257 melanoma
# M14 melanoma = tested on: M14 melanoma
# K-562 leukemia = tested on: K-562 leukemia
# A549/ATCC NSCLC = tested on: A549/ATCC NSCLC
SMILES,growth (NCI-H23 lung),growth (NCI-H226 lung),growth (NCI-H322M lung),growth (HOP-62 NSCLC),growth (NCI-H460 lung),growth (NCI-H522 lung),growth (786-0 renal),growth (COLO 205 colon),growth (DU-145 prostate),growth (MALME-3M melanoma),growth (MDA-MB-231 breast),growth (RXF 393 renal),growth (SF-268 CNS),growth (SF-295 CNS),growth (SF-539 CNS),growth (UACC-257 melanoma),growth (M14 melanoma),growth (K-562 leukemia),growth (A549/ATCC NSCLC)
CC1=CCC2C1CC=C(C)C(CC[C@H]1[C@@](C)(O)CCC3OC(C)(C)[C@H](OC(=O)c4ccccc4)CC[C@@]31C)C2(C)C (stereo not given in full),65.2%,72.9%,96.3%,86%,97.1%,67.8%,70.9%,112%,106%,111%,88%,69.8%,93.6%,84.7%,99.1%,81.3%,90.1%,,
COC(=O)CSc1ccc(Cl)cc1,102%,123%,102%,107%,109%,92.2%,95.3%,108%,111%,95.5%,116%,136%,119%,107%,97.3%,104%,103%,89.6%,
CC[C@H](C)[C@H](N)C(=O)O,111%,96.5%,96.9%,102%,108%,101%,112%,103%,106%,103%,97.7%,96.8%,105%,104%,100%,119%,105%,122%,
O=S(=O)(Nc1ccc2ccccc2c1)N1CCCCC1,56.6%,75.9%,92.8%,62.9%,65.5%,2.32% (active),70.3%,69.9%,78.4%,63.3%,71.8%,68.3%,61.3%,64%,70.2%,61.1%,38.6%,41.4%,
Nc1c(Br)cc2c(c1Br)Cc1cc(Cl)ccc1-2,89.2%,78.6%,89.2%,83.4%,99.7%,102%,108%,106%,112%,109%,70%,106%,107%,87.8%,89.5%,111%,106%,,95.8%
Cc1ccccc1Nc1n[nH]c(Cc2ccccc2)n1,102%,100%,99.1%,94.6%,108%,58%,105%,122%,103%,101%,110%,108%,101%,103%,107%,92.7%,106%,72%,
CCN(CC)CC(=O)Nc1c(C)ccc(N)c1C,101%,98.4%,90.2%,94.2%,108%,,93.4%,97.6%,107%,90.5%,107%,116%,102%,97%,99.6%,105%,101%,128%,100%
C=C1C[C@@]2(C)C(CC[C@]3(C)C2CC=C2C4CC(C)(C)C[C@@H](OC(=O)/C(C)=C\C)[C@]4(C(=O)O)CC[C@]23C)C(C)(C)C1=O (stereo not given in full),-45.6% (active),-72.8% (active),46.7%,25.9%,-37.2% (active),-6.98% (active),-77.9% (active),-11.2% (active),10.3%,36.5%,22.7%,-75.6% (active),50.4%,59.8%,-19.8% (active),17.1%,-14.2% (active),1.39% (active),
COc1ccc2nc3cc(Cl)ccc3c(NC(=O)CSc3ccc(Cl)cc3)c2c1,-90% (active),-44.4% (active),-90.1% (active),-99.5% (active),-84.4% (active),,-98.2% (active),-20.1% (active),-98.3% (active),-77.1% (active),-69.3% (active),-99.1% (active),-88.9% (active),-86.2% (active),-91.9% (active),-90% (active),-97.4% (active),-3.86% (active),-69.4% (active)
CCN(CC)c1ccc(/C=N/NC(=O)c2ccc(S(C)(=O)=O)cc2)c(O)c1,32.8%,22.6%,25%,12.9%,3.28% (active),,15.4%,8.62% (active),24.5%,14%,43.2%,28.6%,21.8%,21.4%,4.01% (active),-11.5% (active),3.37% (active),12.4%,12.5%
COc1cc(/C=C2\CN(C(=O)OC(C)(C)C)C/C(=C\c3ccc(O)c(OC)c3)C2=O)ccc1O,97.8%,94.6%,100%,98%,91.7%,,93.3%,110%,101%,97.5%,86.1%,102%,89.5%,101%,106%,73.6%,93.9%,80.1%,73.2%
O=c1c2cc(Br)cc(Br)c2nc(-c2ccc(Cl)cc2)n1/N=C\c1ccccc1F,62.9%,51.2%,52.5%,27.4%,39.1%,,-34% (active),66.3%,96%,90.4%,55.1%,72.9%,73.3%,29.8%,81.9%,89.9%,81.8%,72.1%,57.1%
COc1cccc(NC(=O)OC(C)C)c1,98.7%,107%,99%,103%,105%,,104%,103%,103%,94.5%,116%,109%,108%,108%,106%,108%,112%,88.1%,94.7%
CC(C)(C)[Si](C)(C)OC1[C@@H](O[Si](C)(C)C(C)(C)C)[C@@H](CNC(=O)NC(=O)NC(=O)CCl)O[C@H]1n1cnc2c(NC(=O)Nc3ccccc3)ncnc21 (stereo not given in full),-35.6% (active),88.2%,103%,36.7%,43.5%,,26.6%,57.1%,87.5%,-78.7% (active),-28.3% (active),21.9%,47.1%,-20.6% (active),82.7%,97.8%,64.7%,47.1%,55.8%
COc1ccc(C(=O)OC2C(OC3C(O)COC(O[C@H]4C[C@H]5[C@@H]6CC=C7C[C@@H](O)CC[C@]7(C)[C@H]6CC[C@]5(C)[C@H]4[C@H](C)C(=O)CCC(C)C)C3OC(C)=O)OCC(O)C2O)cc1 (stereo not given in full),2.95% (active),-14% (active),36.9%,-32.2% (active),-20.3% (active),,-41.2% (active),-64.3% (active),28.5%,-12.7% (active),10.6%,-71.9% (active),-12.6% (active),-64.5% (active),-69.8% (active),-60.3% (active),-69.3% (active),-50.3% (active),-14.3% (active)
c1cc2c(cc1-c1cnc3nonc3n1)OCO2,99.3%,93.4%,103%,83.5%,100%,,109%,91.2%,103%,98.6%,75.1%,122%,82.9%,101%,73.2%,93%,101%,59.3%,97.4%
CCCCCCCCN(CCCCCCCC)C(=O)CCl,70.6%,96.8%,108%,113%,102%,,80.6%,108%,110%,84.8%,104%,103%,99%,106%,106%,112%,104%,105%,114%
